Source: the supplement of paper PMC13380429

Test system: Vero E6 infected with SARS-CoV-2
Assay: inhibition of SARS-CoV-2 cytopathic effect; higher = more antiviral protection, active = above 15
Conditions: 48 h

Measured: inhibition of SARS-CoV-2 cytopathic effect

CN1C(=O)C[C@@H](C(=O)N[C@@H](Cc2c[nH]cn2)C(=O)N2CCC[C@H]2C(N)=O)NC1=O [taltirelin]
inactive: 1 nM 1.73% | 8.33 nM 3.69% | 100 nM 3% | 833.33 nM 3.21% | 10000 nM 4.65%

O=C(OCC(O)CO)c1ccccc1Nc1ccnc2c(C(F)(F)F)cccc12 (stereo not given) [floctafenine]
inactive: 1 nM 0.71% | 8.33 nM 6.76% | 100 nM 1.82% | 833.33 nM 3.08% | 10000 nM 3.04%

CC(C)(Oc1ccc(Cl)cc1)C(=O)O [clofibric-acid]
inactive: 1 nM 0.55% | 8.33 nM 2.02% | 100 nM 0.3% | 833.33 nM 2.45% | 10000 nM 2.22%

COc1ccc(C2=N[C@@H](c3ccc(Cl)cc3)[C@@H](c3ccc(Cl)cc3)N2C(=O)N2CCNC(=O)C2)c(OC(C)C)c1 [nutlin-3]
inactive: 1 nM 1.71% | 8.33 nM 1.61% | 100 nM 5.23% | 833.33 nM 5.08% | 10000 nM 3.38%

Clc1ccccc1C(c1ccccc1)(c1ccccc1)n1cccn1
inactive: 1 nM 2.55% | 8.33 nM 1.8% | 100 nM -0.74% | 833.33 nM 1.1% | 10000 nM 0.33%

Clc1ccc(Cn2c(CN3CCCC3)nc3ccccc32)cc1 [clemizole]
inactive: 1 nM -3.82% | 8.33 nM -2.64% | 100 nM -3.58% | 833.33 nM -3.06% | 10000 nM -6.74%

O=c1cc(-c2ccccc2)oc2cc(O)cc(O)c12 [chrysin]
inactive: 1 nM -1.5% | 8.33 nM 0.24% | 100 nM -1.23% | 833.33 nM -7.18% | 10000 nM -3.61%

CCCCCCCCCCCCOS(=O)(=O)O [dodecyl-sulfate]
inactive: 1 nM -0.285% | 8.33 nM 1.83% | 100 nM 1.98% | 833.33 nM 0.175% | 10000 nM 0.47%

OCCn1cc(-c2cnc3nnn(Cc4ccc5ncccc5c4)c3n2)cn1
inactive: 1 nM 1.37% | 8.33 nM 2% | 100 nM 1.01% | 833.33 nM 2.71% | 10000 nM 2.26%

O=C(O)CCc1c(C(=O)O)[nH]c2cc(Cl)cc(Cl)c12
inactive: 1 nM 0.7% | 8.33 nM 2.79% | 100 nM 1.68% | 833.33 nM -2.26% | 10000 nM 0.81%

NC(=O)N/N=C/c1ccc(Oc2ccc(F)cc2)cc1
inactive: 1 nM -1.46% | 8.33 nM -1.91% | 100 nM -0.81% | 833.33 nM 1.11% | 10000 nM 3.26%

O=c1oc(-c2ccc(C(F)(F)F)cc2)nn1Cc1cc(Cl)ccc1O
inactive: 1 nM -2.43% | 8.33 nM -1.09% | 100 nM 3.13% | 833.33 nM 3.7% | 10000 nM 13.8%

Cc1ccc(C(=O)Nc2ccc(S(=O)(=O)O)c3cc(S(=O)(=O)O)cc(S(=O)(=O)O)c23)cc1NC(=O)c1cccc(NC(=O)Nc2cccc(C(=O)Nc3cc(C(=O)Nc4ccc(S(=O)(=O)O)c5cc(S(=O)(=O)O)cc(S(=O)(=O)O)c45)ccc3C)c2)c1 [suramin]
inactive: 1 nM 0.16% | 8.33 nM 0.17% | 100 nM 0.66% | 833.33 nM -0.75% | 10000 nM 1.44%

NC(Cc1ccc(I)cc1)C(=O)O (stereo in doubt) [4-iodo-L-phenylalanine]
inactive: 1 nM 0.62% | 8.33 nM -0.66% | 100 nM 0.54% | 833.33 nM 0.32% | 10000 nM -0.26%

N=C(NCCCCCCNC(=N)NC(=N)Nc1ccc(Cl)cc1)NC(=N)Nc1ccc(Cl)cc1 [chlorhexidine]
inactive: 1 nM 3.47% | 8.33 nM 4.11% | 100 nM 4.83% | 833.33 nM 2.74% | 10000 nM -3.2%

COc1ccccc1OCC(O)CN1CCN(CC(=O)Nc2c(C)cccc2C)CC1 (stereo not given) [ranolazine]
inactive: 1 nM 0.1% | 8.33 nM -0.38% | 100 nM -2.33% | 833.33 nM 0.17% | 10000 nM -0.73%

CCS(=O)(=O)N1CCC([C@@H](C)n2c(C)c(C(=O)NCc3c(OC)cc(C)[nH]c3=O)c3ccccc32)CC1
inactive: 1 nM 0.38% | 8.33 nM 2.34% | 100 nM 0.88% | 833.33 nM 0.2% | 10000 nM -1.12%

CC(C)(C)c1ccc(S(=O)(=O)NCc2ccc(C(=O)Nc3cccnc3)cc2)cc1
inactive: 1 nM 1.28% | 8.33 nM 0.01% | 100 nM -0.96% | 833.33 nM -2.95% | 10000 nM -10.9%
